Where “and” joins values, the source holds several entries; their conditions need not be identical. Equal values may be shown once. Some compounds were tested as several samples or in several runs, with calls that do not always agree. Calls of active or inactive are those of the source. Rule for the calls: active = hit-call score of the fitted dose curve at least 0.9, where 1 is the maximum; inactive = score below 0.9.
What was measured:
[1] = read-out: TIMP metallopeptidase inhibitor 1 (TIMP1), TIMP1 (gene 7076); assay: BSK_hDFCGF_TIMP1: BioMAP Diversity Plus: hDFCGF Assay for TIMP metallopeptidase inhibitor 1 (TIMP1) Biomarker Activity (AID 2283062); conditions: primary human foreskin fibroblasts; actives raise or lower the signal
Summary of the method: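 ELISA readout of TIMP-1 from human dermal foreskin fibroblast cultures 24 h post-dosing. Curves were fitted in both directions against DMSO baseline, with SRB total-protein staining in parallel cultures as a cytotoxicity check.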

[2] = read-out: Monokine induced gamma interferon (MIG), CXCL9 (gene 4283); assay: BSK_hDFCGF_MIG: BioMAP Diversity Plus: hDFCGF Assay for Monokine induced gamma interferon (MIG) Biomarker Activity (AID 2283063); conditions: primary human foreskin fibroblasts; actives raise or lower the signal
Summary of the method: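 Fibroblasts (human foreskin, primary) dosed, 24 h, MIG by ELISA; fit bidirectional vs DMSO.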

[3] = read-out: Matrix Metallopeptidase 1 (MMP1), MMP1 (gene 4312); assay: BSK_hDFCGF_MMP1: BioMAP Diversity Plus: hDFCGF Assay for Matrix Metallopeptidase 1 (MMP1) Biomarker Activity (AID 2283064); conditions: primary human foreskin fibroblasts; actives raise or lower the signal
Summary of the method: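 Human foreskin fibroblasts exposed to chemical for 24 h; MMP1 detected by ELISA, with DMSO as baseline for bidirectional fitting.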

[4] = read-out: Vascular cell adhesion molecule 1 (VCAM1), VCAM1 (gene 7412); assay: BSK_hDFCGF_VCAM1: BioMAP Diversity Plus: hDFCGF Assay for Vascular cell adhesion molecule 1 (VCAM1) Biomarker Activity (AID 2283065); conditions: primary human foreskin fibroblasts; actives raise or lower the signal;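 for AC50: VCAM-1 protein level quantified by ELISA after 24 h chemical exposure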
Summary of the method: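 ELISA read-out of VCAM-1 on human skin fibroblasts, 24 h post-dose; gain or loss of signal fitted bidirectionally against DMSO baseline.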

[5] = read-out: Plasminogen activator inhibitor-1 (PAI1), SERPINE1 (gene 5054); assay: BSK_hDFCGF_PAI1: BioMAP Diversity Plus: hDFCGF Assay for Plasminogen activator inhibitor-1 (PAI1) Biomarker Activity (AID 2283066); conditions: primary human foreskin fibroblasts; actives raise or lower the signal
Summary of the method: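 Fibroblasts from human foreskin were treated with test chemical. After 24 h, PAI-1 was measured by ELISA. Activity was fitted in both directions relative to DMSO.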

[6] = read-out: Intercellular Adhesion Molecule 1 (ICAM1), ICAM1 (gene 3383); assay: BSK_KF3CT_ICAM1: BioMAP Diversity Plus: KF3CT Assay for Intercellular Adhesion Molecule 1 (ICAM1) Biomarker Activity (AID 2283067); conditions: primary human keratinocytes with fibroblasts; actives raise or lower the signal
Summary of the method: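 ELISA readout of ICAM-1; KF3CT human skin co-culture (keratinocytes + foreskin fibroblasts), 24 h post-dose; gain/loss fit vs DMSO baseline.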

[7] = read-out: Interferon-gamma inducible Protein 10 (IP10), CXCL10 (gene 3627); assay: BSK_KF3CT_IP10: BioMAP Diversity Plus: KF3CT Assay for Interferon-gamma inducible Protein 10 (IP10) Biomarker Activity (AID 2283068); conditions: primary human keratinocytes with fibroblasts; actives raise or lower the signal
Summary of the method: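 KF3CT co-culture (keratinocytes + foreskin fibroblasts), 24 h compound, IP-10 by ELISA; bidirectional fit vs DMSO baseline.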

[8] = BSK_KF3CT_SRB: Viability Assessment in the BioMAP Diversity Plus: KF3CT Assay (AID 2283069); conditions: primary human keratinocytes with fibroblasts;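 note: read 24 h after compound addition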
Summary of the method: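 Overt cytotoxicity is assessed as total protein by sulforhodamine B staining in parallel human skin co-cultures at 24 h after dosing. DMSO serves as negative control and baseline.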

[9] = read-out: Interleukin-1 alpha (IL1a), IL1A (gene 3552); assay: BSK_KF3CT_IL1a: BioMAP Diversity Plus: KF3CT Assay for Interleukin-1 alpha (IL1a) Biomarker Activity (AID 2283070); conditions: primary human keratinocytes with fibroblasts; actives raise or lower the signal
Summary of the method: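 Readout is IL-1a level by ELISA, compared bidirectionally with DMSO as baseline. Cells: human keratinocytes co-cultured with foreskin fibroblasts, harvested 24 h post-dose.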

[10] = read-out: TIMP metallopeptidase inhibitor 2 (TIMP2), TIMP2 (gene 7077); assay: BSK_KF3CT_TIMP2: BioMAP Diversity Plus: KF3CT Assay for TIMP metallopeptidase inhibitor 2 (TIMP2) Biomarker Activity (AID 2283071); conditions: primary human keratinocytes with fibroblasts; actives raise or lower the signal
Summary of the method: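 Chemicals were dosed onto human skin primary co-cultures of keratinocytes and foreskin fibroblasts, and TIMP-2 was measured by ELISA after 24 hours. Activity in either direction was fitted relative to DMSO.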

[11] = read-out: Transforming growth factor beta 1 (TGFb1), TGFB1 (gene 7040); assay: BSK_KF3CT_TGFb1: BioMAP Diversity Plus: KF3CT Assay for Transforming growth factor beta 1 (TGFb1) Biomarker Activity (AID 2283072); conditions: primary human keratinocytes with fibroblasts; actives raise or lower the signal
Summary of the method: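 KF3CT co-culture (keratinocytes + fibroblasts), 24 h exposure → TGF-b1 ELISA → bidirectional fit, DMSO = baseline. Parallel SRB total-protein staining (0.1% SRB, 10% TCA fixation, 560 nm) for cytotoxicity.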

[12] = read-out: C-C motif chemokine 2 (Homo sapiens) (UniProt P13500); assay: BSK_KF3CT_MCP1: BioMAP Diversity Plus: KF3CT Assay for Monocyte Chemoattractant Protein 1 (MCP1/CCL2) Biomarker Activity (AID 2283073); conditions: primary human keratinocytes with fibroblasts; actives raise or lower the signal
Summary of the method: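 KF3CT skin co-culture (keratinocytes/foreskin fibroblasts), 24 h post-dose; MCP-1 by ELISA; gain/loss of signal fit bidirectionally vs DMSO baseline.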

[13] = read-out: Matrix Metallopeptidase 9 (MMP9), MMP9 (gene 4318); assay: BSK_KF3CT_MMP9: BioMAP Diversity Plus: KF3CT Assay for Matrix Metallopeptidase 9 (MMP9) Biomarker Activity (AID 2283074); conditions: primary human keratinocytes with fibroblasts; actives raise or lower the signal
Summary of the method: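 Values come from bidirectional fitting relative to DMSO of MMP-9 levels, which were measured by ELISA. Measurements were taken 24 h after chemical dosing of a keratinocyte and foreskin fibroblast co-culture.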

[14] = read-out: urokinase plasminogen activator (uPA), PLAU (gene 5328); assay: BSK_KF3CT_uPA: BioMAP Diversity Plus: KF3CT Assay for urokinase plasminogen activator (uPA) Biomarker Activity (AID 2283075); conditions: primary human keratinocytes with fibroblasts; actives raise or lower the signal
Summary of the method: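 Values derive from bidirectional fitting against DMSO controls. Keratinocyte/foreskin fibroblast co-cultures received chemical; 24 h later uPA was detected by ELISA, with SRB total-protein staining in parallel wells for overt cytotoxicity.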

CD40, CD40 (gene 958) = assay: BSK_LPS_CD40: BioMAP Diversity Plus: LPS Assay for CD40 Biomarker Activity (AID 2283076); conditions: primary human HUVEC with PBMC; actives raise or lower the signal
Summary of the method: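 ELISA readout of CD40 in HUVEC/PBMC co-culture (BSK_LPS system), 24 h post-dosing; bidirectional curve fit, DMSO baseline; parallel SRB total-protein staining for cytotoxicity.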

[15] = read-out: E-selectin (Homo sapiens) (UniProt P16581); assay: BSK_LPS_Eselectin: BioMAP Diversity Plus: LPS Assay for Eselectin Biomarker Activity (AID 2283077); conditions: primary human HUVEC with PBMC; actives raise or lower the signal
Summary of the method: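 ELISA readout of E-selectin, 24 h post-dose, HUVEC + PBMC co-culture (LPS system). Gain or loss of signal vs DMSO baseline, bidirectional fit.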

[16] = read-out: Interleukin-8 (IL8), CXCL8 (gene 3576); assay: BSK_LPS_IL8: BioMAP Diversity Plus: LPS Assay for Interleukin-8 (IL8) Biomarker Activity (AID 2283078); conditions: primary human HUVEC with PBMC; actives raise or lower the signal
Summary of the method: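 HUVEC + PBMC co-culture, LPS-activated; test chemicals dosed, IL-8 read by ELISA at 24 h. Bidirectional curve fit vs DMSO baseline (gain or loss of signal).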

[17] = BSK_LPS_SRB: Viability Assessment in the BioMAP Diversity Plus: LPS Assay (AID 2283079); conditions: primary human HUVEC with PBMC;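 note: total protein by sulforhodamine B absorbance as a cytotoxicity measure; measured one day after compound addition; fitted in both directions against DMSO so loss or gain of signal counts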
Summary of the method: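 HUVEC + PBMC co-culture, LPS-stimulated; compound 24 h. 10% TCA fix, 0.1% SRB stain, A560. Bidirectional fit vs DMSO.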

[18] = read-out: Interleukin-1 alpha (IL1a), IL1A (gene 3552); assay: BSK_LPS_IL1a: BioMAP Diversity Plus: LPS Assay for Interleukin-1 alpha (IL1a) Biomarker Activity (AID 2283080); conditions: primary human HUVEC with PBMC; actives raise or lower the signal
Summary of the method: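 HUVEC/PBMC co-culture, LPS system; 24 h after dosing; IL-1a by ELISA; gain or loss of signal fitted bidirectionally vs DMSO baseline.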

Measured: AC50

Chain of E-selectin (Homo sapiens) (P16581 whole entry, looked up): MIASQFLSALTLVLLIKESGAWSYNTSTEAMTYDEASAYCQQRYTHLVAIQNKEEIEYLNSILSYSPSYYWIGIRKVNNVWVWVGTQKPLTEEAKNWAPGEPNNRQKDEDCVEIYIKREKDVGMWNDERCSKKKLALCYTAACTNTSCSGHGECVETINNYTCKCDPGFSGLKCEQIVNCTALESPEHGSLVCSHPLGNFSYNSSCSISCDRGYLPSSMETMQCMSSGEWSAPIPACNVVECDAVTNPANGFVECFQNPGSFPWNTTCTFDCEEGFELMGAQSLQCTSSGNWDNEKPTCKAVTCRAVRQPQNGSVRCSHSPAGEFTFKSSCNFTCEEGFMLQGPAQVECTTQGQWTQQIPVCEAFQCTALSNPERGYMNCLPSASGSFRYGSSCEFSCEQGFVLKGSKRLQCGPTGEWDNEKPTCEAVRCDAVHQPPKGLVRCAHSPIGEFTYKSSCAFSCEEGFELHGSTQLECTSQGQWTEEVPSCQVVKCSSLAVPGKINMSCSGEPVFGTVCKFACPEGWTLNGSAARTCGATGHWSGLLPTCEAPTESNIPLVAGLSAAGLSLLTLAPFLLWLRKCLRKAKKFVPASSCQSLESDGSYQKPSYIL

CCCCCCCCOC(=O)CCCCCCCCC(=O)OCCCCCCCC
inactive: all assays above

CC(=O)CC(C)(C)O
inactive: all assays above

COc1ccc([N+](=O)[O-])cc1N
inactive: all assays above

CC(O)CO (stereo unspecified)
inactive: all assays above

CN1CCC[C@H]1c1cccnc1
inactive: all assays above

CCc1ccc(CCOc2ccc(CC3SC(=O)NC3=O)cc2)nc1 (stereo unspecified)
inactive: all assays above

OCCC(F)(F)C(F)(F)C(F)(F)C(F)(F)C(F)(F)C(F)(F)F
active: [1] 53.1 µM and 47.1 µM | [2] 55.4 µM and 54.7 µM | [3] 55.1 µM | [4] 30 µM and 47.4 µM | [5] 53.5 µM and 55.3 µM | CD40, CD40 (gene 958) 40.8 µM | [17] 45.8 µM
inactive: [1] | [2] | [3] | [4] | [5] | [6] | [7] | [8] | [9] | [10] | [11] | [12] | [13] | [14] | CD40, CD40 (gene 958) | [15] | [16] | [17] | [18]

CCCCC(CC)COC(=O)CCCCC(=O)OCC(CC)CCCC (stereo unspecified)
inactive: all assays above

Nc1cccc2c(N)cccc12
active: [2] 16.3 µM | [4] 6.83 µM
inactive: all other assays above

CN(C)C=O
inactive: all assays above

CCCOC(=O)c1ccc(O)cc1
inactive: all assays above

From PubChem BioAssay (EPA / NIEHS)
